Reference: PubChem BioAssay
For part of these data: Measured potencies and affinities stand elsewhere. Active and inactive are the calls of the source. Unless noted, no rule for the calls is given here.

How the values were obtained:
[1] = antimalarial activity against Dd2 strain (AID 2302;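 active = growth inhibition above 50% at the single 2 µM test dose, taken to imply half-maximal potency below 2 µM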;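 also: 0% = DMSO untreated growth and 100% = chloroquine plus artemisinin killed control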); settings: P. falciparum Dd2 in RBCs, LDH growth readout, 72 h; at 2 µM; hits give high values
[2] = HepG2 cytotoxicity, primary screen, cytotoxicity control for P. falciparum antimalarial project, cell-based, ATP luminescence (AID 2303;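 active = inhibition above 50%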;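 also: 0% = DMSO wells and 100% = digitonin-killed cells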); settings: HepG2 viability, 24-48 h, at 10 µM, hits give high values
[3] = molecular target: L-lactate dehydrogenase (Plasmodium falciparum (isolate CDC / Honduras)) (UniProt Q27743); test: PfLDH activity inhibition – cell lysate, 3D7 strain, counter-screen for P. falciparum growth inhibition project (AID 2304);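 also: 0% = vehicle and 100% = reference inhibitor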; settings: P. falciparum 3D7 crude extract, LDH APAD/NBT absorbance; at 2 µM; hits give high values
[4] = inhibition of 3D7 malaria parasite growth – strain 3D7 (AID 2306);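 also: 0% = DMSO wells and 100% = chloroquine plus artemisinin control wells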; settings: P. falciparum 3D7 erythrocytic growth, LDH absorbance, 72 h; at 2 µM; hits give high values
[5] = molecular target: Calcium-dependent protein kinase 1 (Plasmodium falciparum (isolate 3D7)) (UniProt P62344); test: PfCDPK1 kinase inhibitors, biochemical, TCAMS library (AID 1159585; cut-off not given, nearly all actives have IC50 up to about 0.98 µM;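 also: inhibitors leave more ATP so luminescence rises with inhibition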); settings: recombinant PfCDPK1, Kinase-Glo ATP depletion luminescence
[6] = molecular target: Plasmodium falciparum protein kinase 6 (PK6, PF3D7_1337100) (UniProt Q8IDW1); test: PfPK6 kinase inhibitors, biochemical, TCAMS library (AID 1159586); settings: recombinant PfPK6, Kinase-Glo ATP depletion luminescence
[7] = molecular target: Protein kinase 7 (PK7), Plasmodium falciparum 3D7 (PF3D7_0213400) (UniProt Q7YTF7); test: inhibition of Plasmodium PK7 catalytic activity – biochemical, TCAMS antimalarial set, Kinase-Glo luminescence (AID 1159587); settings: recombinant PfPK7, Kinase-Glo ATP depletion luminescence
[8] = molecular target: Calcium-dependent protein kinase 4 (Plasmodium falciparum (isolate 3D7)) (UniProt Q8IBS5); test: PfCDPK4 kinase inhibitors, biochemical, TCAMS library (AID 1159588; cut-off not given, nearly all actives have IC50 up to about 0.91 µM); settings: recombinant PfCDPK4, Kinase-Glo ATP depletion luminescence
Calcium-dependent protein kinase 4 (Plasmodium falciparum (isolate 3D7)), sequence (Q8IBS5 whole entry, looked up): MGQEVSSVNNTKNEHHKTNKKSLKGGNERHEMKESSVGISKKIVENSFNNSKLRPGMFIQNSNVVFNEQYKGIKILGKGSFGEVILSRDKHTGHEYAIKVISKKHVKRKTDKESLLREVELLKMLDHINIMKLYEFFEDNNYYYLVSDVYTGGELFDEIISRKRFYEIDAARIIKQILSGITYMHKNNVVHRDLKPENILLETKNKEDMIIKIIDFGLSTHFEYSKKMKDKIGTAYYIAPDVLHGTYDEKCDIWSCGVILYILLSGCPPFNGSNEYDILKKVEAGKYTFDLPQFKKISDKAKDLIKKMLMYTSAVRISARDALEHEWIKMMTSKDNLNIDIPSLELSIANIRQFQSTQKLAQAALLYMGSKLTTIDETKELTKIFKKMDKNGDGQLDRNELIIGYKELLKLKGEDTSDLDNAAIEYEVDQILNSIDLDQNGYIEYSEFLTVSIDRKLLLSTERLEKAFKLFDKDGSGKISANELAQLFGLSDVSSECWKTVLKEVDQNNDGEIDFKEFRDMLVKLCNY

L-lactate dehydrogenase (Plasmodium falciparum (isolate CDC / Honduras)), sequence (Q27743 whole entry, looked up): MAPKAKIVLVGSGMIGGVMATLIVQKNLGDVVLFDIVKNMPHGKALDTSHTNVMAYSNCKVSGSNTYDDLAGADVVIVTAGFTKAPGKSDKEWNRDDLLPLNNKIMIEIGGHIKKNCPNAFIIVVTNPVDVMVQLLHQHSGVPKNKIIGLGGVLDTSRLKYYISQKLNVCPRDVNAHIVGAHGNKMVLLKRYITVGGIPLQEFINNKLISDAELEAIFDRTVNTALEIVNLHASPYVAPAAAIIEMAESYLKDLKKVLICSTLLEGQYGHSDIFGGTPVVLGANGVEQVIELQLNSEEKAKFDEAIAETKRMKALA
Plasmodium falciparum protein kinase 6 (PK6, PF3D7_1337100), sequence (Q8IDW1 1-305): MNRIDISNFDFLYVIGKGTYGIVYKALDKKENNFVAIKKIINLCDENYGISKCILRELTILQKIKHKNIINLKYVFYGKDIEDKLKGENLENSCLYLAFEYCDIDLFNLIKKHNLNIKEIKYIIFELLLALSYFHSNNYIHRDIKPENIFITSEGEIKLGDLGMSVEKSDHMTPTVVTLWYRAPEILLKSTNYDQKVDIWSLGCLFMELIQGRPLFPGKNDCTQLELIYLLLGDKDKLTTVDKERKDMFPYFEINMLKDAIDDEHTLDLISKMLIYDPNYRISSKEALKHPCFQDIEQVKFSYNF
Calcium-dependent protein kinase 1 (Plasmodium falciparum (isolate 3D7)), sequence (P62344 whole entry, looked up): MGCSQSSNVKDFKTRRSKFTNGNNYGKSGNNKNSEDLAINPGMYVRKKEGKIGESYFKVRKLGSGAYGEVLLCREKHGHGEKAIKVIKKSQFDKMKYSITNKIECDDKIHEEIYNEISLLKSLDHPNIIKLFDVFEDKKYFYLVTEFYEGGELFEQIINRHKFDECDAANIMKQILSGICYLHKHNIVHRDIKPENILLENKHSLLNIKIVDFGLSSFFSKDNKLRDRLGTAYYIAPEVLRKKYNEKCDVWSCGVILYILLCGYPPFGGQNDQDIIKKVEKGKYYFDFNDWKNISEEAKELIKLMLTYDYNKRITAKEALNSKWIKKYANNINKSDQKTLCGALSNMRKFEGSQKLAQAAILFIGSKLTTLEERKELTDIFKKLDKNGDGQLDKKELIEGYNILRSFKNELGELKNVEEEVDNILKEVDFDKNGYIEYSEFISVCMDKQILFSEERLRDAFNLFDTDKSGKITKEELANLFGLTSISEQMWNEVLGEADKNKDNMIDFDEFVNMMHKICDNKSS
Protein kinase 7 (PK7), Plasmodium falciparum 3D7 (PF3D7_0213400), sequence (Q7YTF7 1-343): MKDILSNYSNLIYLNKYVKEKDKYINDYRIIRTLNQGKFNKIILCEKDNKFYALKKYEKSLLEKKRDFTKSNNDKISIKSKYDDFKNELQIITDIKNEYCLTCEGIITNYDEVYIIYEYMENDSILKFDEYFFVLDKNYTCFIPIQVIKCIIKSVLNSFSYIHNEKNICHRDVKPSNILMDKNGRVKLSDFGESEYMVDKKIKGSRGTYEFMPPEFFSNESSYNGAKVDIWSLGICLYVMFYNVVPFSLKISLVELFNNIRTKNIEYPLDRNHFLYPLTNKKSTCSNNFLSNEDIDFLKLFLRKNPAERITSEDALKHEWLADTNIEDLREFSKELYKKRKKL

COc1ccc2nccc([C@@H](O)CN3CCC(NCCOc4ccc(F)cc4Cl)CC3)c2c1
inactive: inhibition [2] 1% | inhibition [3] 3% | outcome [5] | outcome [6] | outcome [7] | outcome [8]
active: growth inhibition [1] 85% | growth inhibition [4] 99%

CC(=O)Nc1nc(C(=O)Nc2ccc(-c3cccc(-c4nc5ccc(F)cc5[nH]4)c3)cc2)cs1
inactive: growth inhibition [1] 29% | inhibition [3] -7% | outcome [5] | outcome [6] | outcome [7] | outcome [8]
active: inhibition [2] 86% | growth inhibition [4] 94%

COc1ccc2nc3cc(Cl)ccc3c(NCCCO)c2c1
inactive: inhibition [2] 32% | inhibition [3] -1% | outcome [5] | outcome [6] | outcome [7] | outcome [8]
active: growth inhibition [1] 100% | growth inhibition [4] 100%

CCN(CCC1(c2ccc(Cl)c(Cl)c2)CN(C(=O)c2cc(OC)c(OC)c(OC)c2)CCO1)[C@@H]1C[C@@H]2c3ccccc3C[C@@H]21 (some centres not stated)
active: growth inhibition [1] 65% | growth inhibition [4] 80%
inactive: inhibition [2] 26% | inhibition [3] -4% | outcome [5] | outcome [6] | outcome [7] | outcome [8]

CCC(C)c1ccc(O)c(NC(=O)c2cncc(Br)c2)c1 (configuration not stated)
inactive: growth inhibition [1] 16% | inhibition [2] -13% | inhibition [3] -4% | outcome [5] | outcome [6] | outcome [7] | outcome [8]
active: growth inhibition [4] 100%

COc1cccc(Nc2nc(C)cc(NCc3ccc(-n4ccnc4)cc3)n2)c1
active: growth inhibition [1] 99% | growth inhibition [4] 101%
inactive: inhibition [2] -13% | inhibition [3] -5% | outcome [5] | outcome [6] | outcome [7] | outcome [8]

O=C(N1CCN(c2ccc(C(F)(F)F)cc2[N+](=O)[O-])CC1)C(Cl)(Cl)Cl
inactive: inhibition [2] 29% | inhibition [3] 0% | outcome [5] | outcome [6] | outcome [7] | outcome [8]
active: growth inhibition [1] 99% | growth inhibition [4] 101%

COc1ccc(NS(=O)(=O)c2ccccc2Br)cc1N1CCN(C)CC1
inactive: growth inhibition [1] 3% | inhibition [2] 2% | inhibition [3] -3% | outcome [5] | outcome [6] | outcome [7] | outcome [8]
active: growth inhibition [4] 94%

CCN(CCNC(=O)Cn1c(C)cc2cc([N+](=O)[O-])ccc21)c1cccc(C)c1
inactive: inhibition [2] -3% | inhibition [3] 6% | outcome [5] | outcome [6] | outcome [7] | outcome [8]
active: growth inhibition [1] 95% | growth inhibition [4] 97%

CCOCCCNc1nc2cc(OC)c(OC)cc2c2nc(-c3ccccc3)nn12
inactive: inhibition [2] 10% | inhibition [3] -3% | outcome [5] | outcome [6] | outcome [7] | outcome [8]
active: growth inhibition [1] 98% | growth inhibition [4] 96%

COc1ccccc1N1CCN(CCCCNC(=O)c2ccc(NC(=O)c3ccc(OC(F)(F)F)cc3)cc2)CC1
inactive: growth inhibition [1] 39% | inhibition [2] 29% | inhibition [3] -6% | outcome [5] | outcome [6] | outcome [7] | outcome [8]
active: growth inhibition [4] 100%

Cc1cc(NN=Cc2cccc(F)c2)c2cc(F)ccc2n1
inactive: inhibition [2] 7% | inhibition [3] -1% | outcome [5] | outcome [6] | outcome [7] | outcome [8]
active: growth inhibition [1] 99% | growth inhibition [4] 101%

O=C1CCCN1CCCNCc1cccc(-c2ccc(-c3nc4ccc(C(F)(F)F)cc4[nH]3)s2)c1
active: growth inhibition [1] 99% | growth inhibition [4] 100%
inactive: inhibition [2] 19% | inhibition [3] -4% | outcome [5] | outcome [6] | outcome [7] | outcome [8]

C=C[C@]1(C)C[C@@H](OC(=O)CNC[C@@H](O)CN2C[C@H](c3ccnc4ccc(OC)nc34)OC2=O)[C@]2(C)[C@H](C)CC[C@]3(CCC(=O)[C@H]32)[C@@H](C)[C@@H]1O
inactive: inhibition [2] 0% | inhibition [3] -3% | outcome [5] | outcome [6] | outcome [7] | outcome [8]
active: growth inhibition [1] 82% | growth inhibition [4] 89%

N#Cc1cncc(-c2nc3c(N4CCCC(N)C4)cccc3n2CCNCc2ccccc2)c1 (configuration not stated)
inactive: growth inhibition [1] 1% | inhibition [2] 8% | inhibition [3] -1% | outcome [5] | outcome [6] | outcome [7] | outcome [8]
active: growth inhibition [4] 101%

CC(C)C(=O)NC(Nc1ccc([N+](=O)[O-])cc1)C(Cl)(Cl)Cl (configuration not stated)
inactive: inhibition [2] 7% | inhibition [3] -6% | outcome [5] | outcome [6] | outcome [7] | outcome [8]
active: growth inhibition [1] 84% | growth inhibition [4] 97%

Nc1ccc2[nH]cc(C3CCN(CCC4CCN(C(=O)/C=C/c5ccc(Cl)c(Cl)c5)CC4)CC3)c2n1
active: growth inhibition [1] 78% | growth inhibition [4] 100%
inactive: inhibition [2] 27% | inhibition [3] 0% | outcome [5] | outcome [6] | outcome [7] | outcome [8]

O=C(/C=C/c1ccc(Cl)c(Cl)c1)NCCCCCN1CCC(NC(=O)Nc2ccc(Cl)cc2Cl)CC1
inactive: growth inhibition [1] 33% | inhibition [3] -2% | outcome [5] | outcome [6] | outcome [7] | outcome [8]
active: inhibition [2] 96% | growth inhibition [4] 91%

CCc1cc2c(Sc3nnc(N)s3)ncnc2s1
inactive: inhibition [2] -20% | inhibition [3] -4% | outcome [5] | outcome [6] | outcome [7] | outcome [8]
active: growth inhibition [1] 65% | growth inhibition [4] 99%

CN1CCCC(CN2CCN(Cc3ccc(-c4ccc(-c5nc6ccccc6[nH]5)cc4)cc3)CC2)C1 (configuration not stated)
inactive: inhibition [3] 0% | outcome [5] | outcome [6] | outcome [7] | outcome [8]
active: growth inhibition [1] 100% | inhibition [2] 69% | growth inhibition [4] 101%

O=C(C=Cc1ccc(-c2nc3ccccc3[nH]2)cc1)NC1CCN(Cc2ccccc2)CC1
active: growth inhibition [1] 88% | growth inhibition [4] 99%
inactive: inhibition [2] 15% | inhibition [3] 3% | outcome [5] | outcome [6] | outcome [7] | outcome [8]

COc1ccc(N2CCN(CCCCNCc3ccc(NC(=O)c4cc(Cl)cc(Cl)c4)cc3)CC2)c(OC)c1
active: growth inhibition [1] 99% | growth inhibition [4] 100%
inactive: inhibition [2] 39% | inhibition [3] 0% | outcome [5] | outcome [6] | outcome [7] | outcome [8]

CC1(C)N=C(N)N=C(N)N1OCCCOc1ccc(N)cc1
inactive: inhibition [3] 1% | outcome [5] | outcome [6] | outcome [7] | outcome [8]
active: growth inhibition [1] 95% | inhibition [2] 66% | growth inhibition [4] 96%

CC1(C)N=C(N)NC(NOCC=Cc2ccccc2)=N1
active: growth inhibition [4] 98%
inactive: growth inhibition [1] 2% | inhibition [2] 35% | inhibition [3] -2% | outcome [5] | outcome [6] | outcome [7] | outcome [8]

Fc1ccc2[nH]c(-c3ccccc3)nc2c1CN1CCC(N2CCCC2)CC1
inactive: growth inhibition [1] 30% | inhibition [2] 2% | inhibition [3] -2% | outcome [5] | outcome [6] | outcome [7] | outcome [8]
active: growth inhibition [4] 100%

O=C(/C=C/c1ccc(Cl)c(Cl)c1)NCCCCCN1CCC(c2c[nH]c3ccccc23)CC1
active: growth inhibition [4] 99%
inactive: growth inhibition [1] 7% | inhibition [2] 33% | inhibition [3] -2% | outcome [5] | outcome [6] | outcome [7] | outcome [8]

Cc1cccc2[nH]c(-c3ccc(-c4ccc(CNCc5cccc(N)c5)cc4)s3)nc12
active: growth inhibition [1] 78% | growth inhibition [4] 102%
inactive: inhibition [2] 10% | inhibition [3] -2% | outcome [5] | outcome [6] | outcome [7] | outcome [8]

Cc1cc(C(F)(F)F)n2nc(C(=O)N(C)Cc3cncn3Cc3ccc(F)cc3)cc2n1
inactive: inhibition [2] -1% | inhibition [3] 0% | outcome [5] | outcome [6] | outcome [7] | outcome [8]
active: growth inhibition [1] 96% | growth inhibition [4] 101%

CCN(CC)CCCN(CCCN(CC)CC)c1cc(C)nc(Nc2ccc(Cl)cc2)n1
inactive: growth inhibition [1] 7% | inhibition [2] 11% | inhibition [3] 2% | outcome [5] | outcome [6] | outcome [7] | outcome [8]
active: growth inhibition [4] 101%

N[C@@H](COc1cccc2c(-c3ccncc3)c(-c3cccc(NC(=O)Nc4ccccc4)c3)nn12)c1ccccc1
inactive: inhibition [2] 9% | inhibition [3] 2% | outcome [5] | outcome [6] | outcome [7] | outcome [8]
active: growth inhibition [1] 71% | growth inhibition [4] 101%

Cc1ccc(NC(=O)c2ccc3ncccc3c2)cc1OC1CCN(CCC(C)C)CC1
active: growth inhibition [4] 94%
inactive: growth inhibition [1] 48% | inhibition [2] 2% | inhibition [3] -4% | outcome [5] | outcome [6] | outcome [7] | outcome [8]

COc1cc(Nc2nccc(N3CCC(NC(=O)C4COc5ccccc5O4)C3)n2)cc(OC)c1OC (configuration not stated)
inactive: inhibition [2] 5% | inhibition [3] 5% | outcome [5] | outcome [6] | outcome [7] | outcome [8]
active: growth inhibition [1] 58% | growth inhibition [4] 90%

Cc1ccc(Nc2ccnc3ccc(C(F)(F)F)cc23)cc1O
inactive: inhibition [2] 23% | inhibition [3] -6% | outcome [5] | outcome [6] | outcome [7] | outcome [8]
active: growth inhibition [1] 69% | growth inhibition [4] 102%

c1cc(CN2CCN(c3ccncc3)CC2)cc(-c2ccc(-c3nc4ccccc4[nH]3)s2)c1
active: growth inhibition [1] 100% | inhibition [2] 59% | growth inhibition [4] 102%
inactive: inhibition [3] -2% | outcome [5] | outcome [6] | outcome [7] | outcome [8]

COc1cccc2c(C)cc(NCc3ccc(Cl)cc3)nc12
inactive: growth inhibition [1] 5% | inhibition [2] 7% | inhibition [3] 5% | outcome [5] | outcome [6] | outcome [7] | outcome [8]
active: growth inhibition [4] 97%

Cc1ccc(CNC(=O)c2cnc(N3CCN(c4ccncc4)CC3)c(Cl)c2)cc1
inactive: growth inhibition [1] 6% | inhibition [2] 27% | inhibition [3] -3% | outcome [5] | outcome [6] | outcome [7] | outcome [8]
active: growth inhibition [4] 92%

O=S(=O)(Nc1cccc(CCN2CCC(N3CCCCC3)CC2)c1)c1ccc(-c2ccccc2)cc1
active: inhibition [2] 76% | growth inhibition [4] 100%
inactive: growth inhibition [1] 49% | inhibition [3] 1% | outcome [5] | outcome [6] | outcome [7] | outcome [8]

Cc1cc(NC(=O)c2cccs2)ccc1OC1CCN(Cc2ccccc2)C1 (configuration not stated)
inactive: inhibition [2] 7% | inhibition [3] -1% | outcome [5] | outcome [6] | outcome [7] | outcome [8]
active: growth inhibition [1] 87% | growth inhibition [4] 84%

COc1ccc(OCCCON2C(N)=NC(N)=NC2(C)C)cc1
inactive: inhibition [3] -3% | outcome [5] | outcome [6] | outcome [7] | outcome [8]
active: growth inhibition [1] 94% | inhibition [2] 55% | growth inhibition [4] 97%
